{"source": "PubChem BioAssay (EPA / NIEHS)", "note": "Calls of active or inactive are those of the source. How the source made its calls: active means hit-call score of the fitted dose curve at least 0.9, where 1 is the maximum; inactive means score below 0.9.", "data": [{"read-out": "HGF (gene 3082)", "assay": "LTEA_HepaRG_HGF: Life Technologies and Expression Analysis (LTEA) Assay for Hepatocyte Growth Facto (HGF) using HepaRG (AID 2283505)", "conditions": "mRNA level, 48 h; actives raise or lower the signal", "in_short": "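Differentiated HepaRG cells in serum-free induction medium exposed 48 h in duplicate, 8 half-log concentrations from 100 uM in 0.5% DMSO. HGF mRNA by qRT-PCR, normalised to ACTB, GAPDH, POLR2A; bidirectional fitting.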", "values": [{"compound": "COc1cc2c(c(OC)c1OC)-c1ccc(OC)c(=O)cc1[C@@H](NC(C)=O)CC2", "outcome": "inactive"}, {"compound": "CCn1nc(C)c2c1C(=O)NCC(c1ccc(O)cc1)=N2", "outcome": "inactive"}, {"compound": "CCCCCCCCCC", "outcome": "inactive"}, {"compound": "O=C(O)c1ccc2c(c1)nc(C(=O)NC1CCN(C3CC3)CC1)n2Cc1cc(-c2ccc(Cl)s2)on1", "outcome": "inactive"}, {"compound": "Nc1ccn([C@@H]2O[C@H](CO)[C@@H](O)[C@@H]2O)c(=O)n1", "outcome": "inactive"}, {"compound": "NC(=O)NN=Cc1ccc([N+](=O)[O-])o1", "AC50": "12.4 µM (active)"}, {"compound": "OC(Cn1cncn1)(Cn1cncn1)c1ccc(F)cc1F", "outcome": "inactive"}, {"compound": "OCc1ccccc1", "outcome": "inactive"}, {"compound": "NNC(=O)c1ccncc1", "outcome": "inactive"}, {"compound": "CCc1ccc(O)c(C(C)(C)C)c1", "outcome": "inactive"}, {"compound": "CCOC(N)=O", "outcome": "inactive"}, {"compound": "CC(C)CCCCCCOC(=O)C1CCCCC1C(=O)OCCCCCCC(C)C", "note": "(stereo unspecified)", "outcome": "inactive"}, {"compound": "c1ccc(C(O[C@@H]2CCCN(CCc3ccc4c(c3)OCO4)C2)c2ccccc2)cc1", "AC50": "50 µM (active)"}, {"compound": "CC(C)C(=O)Nc1ccc([N+](=O)[O-])c(C(F)(F)F)c1", "AC50": "66.9 µM (active)"}, {"compound": "NC(=O)N(O)[C@@H]1COc2cc(OCc3ccccc3)ccc21", "outcome": "inactive"}, {"compound": "O=c1[nH]cnc2c1ncn2[C@H]1CC[C@@H](CO)O1", "outcome": "inactive"}, {"compound": "NC(N)=O", "outcome": "inactive"}, {"compound": "COCc1nnc(-c2ccc[n+]([O-])c2)n1-c1c(Cl)c(Cl)cc2[nH]c(=O)c(=O)[nH]c12", "outcome": "inactive"}, {"compound": "OC[C@H]1O[C@@H]2O[C@H]3[C@H](O)[C@@H](O)[C@@H](O[C@H]4[C@H](O)[C@@H](O)[C@@H](O[C@H]5[C@H](O)[C@@H](O)[C@@H](O[C@H]6[C@H](O)[C@@H](O)[C@@H](O[C@H]7[C@H](O)[C@@H](O)[C@@H](O[C@H]1[C@H](O)[C@H]2O)O[C@@H]7CO)O[C@@H]6CO)O[C@@H]5CO)O[C@@H]4CO)O[C@@H]3CO", "outcome": "inactive"}, {"compound": "CC(C)CC(C)O", "note": "(stereo unspecified)", "outcome": "inactive"}, {"compound": "CCCCN1C(=O)[C@@H]([C@H](O)C2CCCCC2)NC(=O)C12CCN(Cc1ccc(Oc3ccc(C(=O)O)cc3)cc1)CC2", "AC50": "9.25 µM (active)"}, {"compound": "CNC(C)=O", "outcome": "inactive"}, {"compound": "OCCNCCO", "outcome": "inactive"}, {"compound": "C=CN1CCCC1=O", "outcome": "inactive"}, {"compound": "CCCCCCCCN(C)C", "outcome": "inactive"}, {"compound": "c1ccc2ncccc2c1", "outcome": "inactive"}, {"compound": "CCCCCCOC(=O)CC(CC(=O)OCCCCCC)(OC(=O)CCC)C(=O)OCCCCCC", "outcome": "inactive"}, {"compound": "CCc1cccc(CC)c1N", "outcome": "inactive"}, {"compound": "Cc1ncc([C@@H](CCCCCCc2ccc3c(n2)NCCC3)CC(=O)O)cn1", "outcome": "inactive"}, {"compound": "CCCCCCCCCCCCCCCCOS(=O)(=O)O", "outcome": "inactive"}]}, {"read-out": "Insulin Like Growth Factor 1 (IGF1), IGF1 (gene 3479)", "assay": "LTEA_HepaRG_IGF1: Life Technologies and Expression Analysis (LTEA) Assay for Insulin Like Growth Factor 1 (IGF1) using HepaRG (AID 2283506)", "conditions": "mRNA level, 48 h; actives raise or lower the signal", "in_short": "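HepaRG, plated 48 h, then switched to serum-free induction media; test chemical 8-pt half-log from 100 uM (0.5% DMSO), duplicate, 48 h. Lysis in RLT, TaqMan qRT-PCR, norm. ACTB/GAPDH/POLR2A. Bidirectional fit vs DMSO.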", "values": [{"compound": "COc1cc2c(c(OC)c1OC)-c1ccc(OC)c(=O)cc1[C@@H](NC(C)=O)CC2", "AC50": "0.123 µM (active)"}, {"compound": "CCCCCCCCCC", "outcome": "inactive"}, {"compound": "Nc1ccn([C@@H]2O[C@H](CO)[C@@H](O)[C@@H]2O)c(=O)n1", "outcome": "inactive"}, {"compound": "OCc1ccccc1", "outcome": "inactive"}, {"compound": "NNC(=O)c1ccncc1", "outcome": "inactive"}, {"compound": "CCc1ccc(O)c(C(C)(C)C)c1", "outcome": "inactive"}, {"compound": "CCOC(N)=O", "outcome": "inactive"}, {"compound": "CC(C)CCCCCCOC(=O)C1CCCCC1C(=O)OCCCCCCC(C)C", "note": "(stereo unspecified)", "outcome": "inactive"}, {"compound": "CC(C)C(=O)Nc1ccc([N+](=O)[O-])c(C(F)(F)F)c1", "AC50": "37.8 µM (active)"}, {"compound": "NC(N)=O", "outcome": "inactive"}, {"compound": "OC[C@H]1O[C@@H]2O[C@H]3[C@H](O)[C@@H](O)[C@@H](O[C@H]4[C@H](O)[C@@H](O)[C@@H](O[C@H]5[C@H](O)[C@@H](O)[C@@H](O[C@H]6[C@H](O)[C@@H](O)[C@@H](O[C@H]7[C@H](O)[C@@H](O)[C@@H](O[C@H]1[C@H](O)[C@H]2O)O[C@@H]7CO)O[C@@H]6CO)O[C@@H]5CO)O[C@@H]4CO)O[C@@H]3CO", "outcome": "inactive"}, {"compound": "CCCCN1C(=O)[C@@H]([C@H](O)C2CCCCC2)NC(=O)C12CCN(Cc1ccc(Oc3ccc(C(=O)O)cc3)cc1)CC2", "AC50": "9.61 µM (active)"}, {"compound": "OCCNCCO", "outcome": "inactive"}, {"compound": "c1ccc2ncccc2c1", "outcome": "inactive"}, {"compound": "O=C1CN(N=Cc2ccc([N+](=O)[O-])o2)C(=O)N1", "AC50": "50 µM (active)"}, {"compound": "CCCC(CCC)C(=O)O", "outcome": "inactive"}, {"compound": "CCN(CC)C(=S)SSC(=S)N(CC)CC", "outcome": "inactive"}]}, {"read-out": "Intercellular Adhesion Molecule 1 (ICAM1), ICAM1 (gene 3383)", "assay": "LTEA_HepaRG_ICAM1: Life Technologies and Expression Analysis (LTEA) Assay for Intercellular Adhesion Molecule 1 (ICAM1) using HepaRG (AID 2283507)", "conditions": "mRNA level, 48 h; actives raise or lower the signal", "in_short": "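Differentiated human HepaRG cells in serum-free induction medium exposed 48 h in duplicate to 8 half-log concentrations (top 100 uM, 0.5% DMSO). ICAM1 mRNA quantified by TaqMan qRT-PCR, normalized to ACTB, GAPDH and POLR2A; bidirectional fitting versus DMSO.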", "values": [{"compound": "COc1cc2c(c(OC)c1OC)-c1ccc(OC)c(=O)cc1[C@@H](NC(C)=O)CC2", "outcome": "inactive"}, {"compound": "CCn1nc(C)c2c1C(=O)NCC(c1ccc(O)cc1)=N2", "outcome": "inactive"}, {"compound": "CCCCCCCCCC", "outcome": "inactive"}, {"compound": "O=C(O)c1ccc2c(c1)nc(C(=O)NC1CCN(C3CC3)CC1)n2Cc1cc(-c2ccc(Cl)s2)on1", "outcome": "inactive"}, {"compound": "Nc1ccn([C@@H]2O[C@H](CO)[C@@H](O)[C@@H]2O)c(=O)n1", "outcome": "inactive"}, {"compound": "NC(=O)NN=Cc1ccc([N+](=O)[O-])o1", "AC50": "0.211 µM (active)"}, {"compound": "OC(Cn1cncn1)(Cn1cncn1)c1ccc(F)cc1F", "outcome": "inactive"}, {"compound": "OCc1ccccc1", "outcome": "inactive"}, {"compound": "NNC(=O)c1ccncc1", "outcome": "inactive"}, {"compound": "CCc1ccc(O)c(C(C)(C)C)c1", "outcome": "inactive"}, {"compound": "CCOC(N)=O", "outcome": "inactive"}, {"compound": "CC(C)CCCCCCOC(=O)C1CCCCC1C(=O)OCCCCCCC(C)C", "note": "(stereo unspecified)", "outcome": "inactive"}, {"compound": "c1ccc(C(O[C@@H]2CCCN(CCc3ccc4c(c3)OCO4)C2)c2ccccc2)cc1", "AC50": "85.3 µM (active)"}, {"compound": "CC(C)C(=O)Nc1ccc([N+](=O)[O-])c(C(F)(F)F)c1", "AC50": "87.3 µM (active)"}, {"compound": "NC(=O)N(O)[C@@H]1COc2cc(OCc3ccccc3)ccc21", "outcome": "inactive"}, {"compound": "O=c1[nH]cnc2c1ncn2[C@H]1CC[C@@H](CO)O1", "outcome": "inactive"}, {"compound": "NC(N)=O", "outcome": "inactive"}, {"compound": "COCc1nnc(-c2ccc[n+]([O-])c2)n1-c1c(Cl)c(Cl)cc2[nH]c(=O)c(=O)[nH]c12", "outcome": "inactive"}, {"compound": "OC[C@H]1O[C@@H]2O[C@H]3[C@H](O)[C@@H](O)[C@@H](O[C@H]4[C@H](O)[C@@H](O)[C@@H](O[C@H]5[C@H](O)[C@@H](O)[C@@H](O[C@H]6[C@H](O)[C@@H](O)[C@@H](O[C@H]7[C@H](O)[C@@H](O)[C@@H](O[C@H]1[C@H](O)[C@H]2O)O[C@@H]7CO)O[C@@H]6CO)O[C@@H]5CO)O[C@@H]4CO)O[C@@H]3CO", "outcome": "inactive"}, {"compound": "CC(C)CC(C)O", "note": "(stereo unspecified)", "outcome": "inactive"}, {"compound": "CCCCN1C(=O)[C@@H]([C@H](O)C2CCCCC2)NC(=O)C12CCN(Cc1ccc(Oc3ccc(C(=O)O)cc3)cc1)CC2", "AC50": "2.32 µM (active)"}, {"compound": "CC(C)c1nnc2ccc(-c3ocnc3-c3cc(F)ccc3F)cn12", "outcome": "inactive"}, {"compound": "CNC(C)=O", "outcome": "inactive"}, {"compound": "OCCNCCO", "outcome": "inactive"}, {"compound": "C=CN1CCCC1=O", "outcome": "inactive"}, {"compound": "CCCCCCCCN(C)C", "outcome": "inactive"}, {"compound": "c1ccc2ncccc2c1", "outcome": "inactive"}, {"compound": "CCCCCCOC(=O)CC(CC(=O)OCCCCCC)(OC(=O)CCC)C(=O)OCCCCCC", "outcome": "inactive"}, {"compound": "CCc1cccc(CC)c1N", "outcome": "inactive"}, {"compound": "O=C1CN(N=Cc2ccc([N+](=O)[O-])o2)C(=O)N1", "outcome": "inactive"}, {"compound": "CCCC(CCC)C(=O)O", "outcome": "inactive"}, {"compound": "Cc1ncc([C@@H](CCCCCCc2ccc3c(n2)NCCC3)CC(=O)O)cn1", "outcome": "inactive"}, {"compound": "CCCCCCCCCCCCCCCCOS(=O)(=O)O", "outcome": "inactive"}, {"compound": "CCN(CC)C(=S)SSC(=S)N(CC)CC", "outcome": "inactive"}]}]}
